{"source": "PubChem BioAssay AID1259422", "about": "(The Scripps Research Institute Molecular Screening Center, 2018)", "note": "“And” between values parts separate entries of the source, which are not always exact repeats. Equal values may be shown once. The campaign covered roughly 640,000 compounds. About 9,300 (1.5%) were called active. The sample as a whole holds a higher share of actives than the screen did. Unmarked numbers belong to inactive results. Rule as the data show it: active = inhibition above about 32%; inactive = the rest."}
{"test": "TEAD-YAP interaction inhibition, primary screen, TEAD-YAP interaction inhibitor project, luminescence, HEK-TIYL cells (AID 1259422);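 also: 0% = median of test compound wells and 100% = reference inhibitor wells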", "settings": "TEAD-Gal4/YAP UAS-luciferase luminescence, at 9.12 µM, active compounds read high"}
{"smiles": "CCN(CC)C(=O)c1sc(NC(=O)c2c(-c3ccccc3)noc2C)c(C(=O)OC(C)C)c1C", "inhibition": "2.03%"}
{"smiles": "O=c1onc(-c2cccs2)n1Cc1ccccc1", "inhibition": "4.82%"}
{"smiles": "CCOC(=O)C1=C(c2ccc(OC)cc2)C(=O)c2ccccc2C1=O", "inhibition": "96% (active)"}
{"smiles": "CCC(CC)=NNC(=O)c1cc(C)nc2ccccc12", "inhibition": "48.1% (active)"}
{"smiles": "c1ccc2c(Nc3nc(NCCN4CCOCC4)c4ncn(-c5ccsc5)c4n3)nccc2c1", "inhibition": "19.8%"}
{"smiles": "CCCNc1ccc2ncc(-c3cccc(OC)c3)n2n1", "inhibition": "59.2% (active)"}
{"smiles": "COC(=O)c1c(C)[nH]c(C(=O)/C(C#N)=C/c2cccnc2)c1C", "inhibition": "-3.19%"}
{"smiles": "O=C(O)C1CCCCC1C(=O)N1CCN(c2nc(-c3ccccc3Cl)c3cc(Br)ccc3n2)CC1", "note": "(centres undefined)", "inhibition": "-2.46%"}
{"smiles": "C=CCNc1c(C)c(C)nc2cc(-c3ccc(OC)c(OC)c3)nn12", "inhibition": "-14.7%"}
{"smiles": "CCOc1ccc2cc(C#N)c(SCC(=O)NCc3ccc(OC)cc3)nc2c1", "inhibition": "3.49%"}
{"smiles": "COc1ccc(NC(=O)CN(c2cc(C(F)(F)F)ccc2Cl)S(=O)(=O)c2ccccc2)cc1", "inhibition": "56.2% (active)"}
{"smiles": "Cn1c(=O)n(CC(=O)Nc2ccc(F)cc2)c(=O)c2ccccc21", "inhibition": "14%"}
{"smiles": "NC(=O)c1ccc(N=Cc2cccc(O)c2O)cc1", "inhibition": "-12.1%"}
{"smiles": "O=C(O)c1cccc(-c2cnc3ccc(NCc4ccc(F)cc4)nn23)c1", "inhibition": "-7.03%"}
{"smiles": "COc1ccccc1-c1cc(C(F)(F)F)nc(S(=O)(=O)CCCC(=O)Nc2sc(C(N)=O)c(C)c2C(=O)OC(C)C)n1", "inhibition": "-2.08%"}
{"smiles": "COc1ccc(-n2cc(-c3ccccc3)c3c(NCCc4ccc(S(N)(=O)=O)cc4)ncnc32)cc1", "inhibition": "9.44%"}
{"smiles": "Cc1cccc2c1[nH]c1nc(N/N=C\\c3ccc(O)cc3)nnc12", "inhibition": "-16.6%"}
{"smiles": "Cc1ccc(Nc2nnc(-c3ccc(C(=O)N(C)C)cc3)c3ccccc23)cc1", "inhibition": "-11.2%"}
{"smiles": "CCN(CC)C(=O)C1CCCN(c2cc(NCc3ccccc3)ncn2)C1", "note": "(centres undefined)", "inhibition": "-14.4%"}
{"smiles": "OCCC1CCCCN1c1ccnc2c(-c3ccc(F)c(Cl)c3)cnn12", "note": "(centres undefined)", "inhibition": "41.4% (active)"}
{"smiles": "O=C(NCC1CCCO1)c1ncoc1-c1cccc(Cl)c1", "note": "(centres undefined)", "inhibition": "-34.8%"}
{"smiles": "COc1cc(NC(=O)c2sc3ncn(Cc4ccccc4Cl)c(=O)c3c2C)cc(OC)c1OC", "inhibition": "0.99%"}
{"smiles": "Cc1nn(C)c(C)c1-c1cncc(C(=O)NCc2cccc(C(F)(F)F)c2)c1", "inhibition": "-3.32%"}
{"smiles": "CCNc1nc(Nc2cc(OC)c(OC)c(OC)c2)c2ncn(-c3ccsc3)c2n1", "inhibition": "48.6% (active)"}
{"smiles": "CCOC(=O)c1cnc2c(C)c(C)ccc2c1NCCCN(C)C", "inhibition": "81.7% (active)"}
{"smiles": "CCOc1ccccc1NC(=O)c1ccc(F)c(S(=O)(=O)N2CCCC2)c1", "inhibition": "-2.89%"}
{"smiles": "Cc1cc(C(=O)COC(=O)c2ccc([N+](=O)[O-])o2)c(C)n1Cc1cccs1", "inhibition": "0.16%"}
{"smiles": "CS(=O)(=O)c1ncc(Cl)c(C(=O)Nc2nc3ccc(F)cc3s2)n1", "inhibition": "-10.7%"}
{"smiles": "COc1ccc(-n2cnc3cc(C(=O)NCc4ccccc4OC)ccc32)cc1", "inhibition": "4%"}
{"smiles": "COc1ccc(C2=NOC(C(=O)NCc3ccco3)C2)cc1OC", "note": "(centres undefined)", "inhibition": "46.8% (active)"}
{"smiles": "Cn1c(=O)c2c(nc(N(CCO)CCO)n2Cc2cccc3ccccc23)n(C)c1=O", "inhibition": "-5.12%"}
{"smiles": "CCn1c(N2CCC(C(=O)NCCc3ccc(O)cc3)CC2)nc2ccccc21", "inhibition": "4.47%"}
{"smiles": "COc1cccc2c1OC1(CCN(C(=O)Cc3ccc(F)cc3F)CC1)OC2", "inhibition": "-1.73%"}
{"smiles": "O=C(O)CCNCCC(=O)c1ccccc1", "inhibition": "-12.1%"}
{"smiles": "NC(=O)C(=O)N/N=C/c1cn(-c2ccccc2)nc1-c1cccs1", "inhibition": "-10.6%"}
{"smiles": "CC(=O)N(C1=C(N2CCOCC2)C(=O)c2ccccc2C1=O)C1CCCCC1", "inhibition": "13.4%"}
{"smiles": "COc1ccc(-n2nc(C(=O)N3CCN(C)CC3)c3ccccc3c2=O)c(OC)c1", "inhibition": "3.03%"}
{"smiles": "Cc1cccc(NC(=O)Cn2c(-c3cccs3)noc2=O)c1", "inhibition": "33.3% (active)"}
{"smiles": "Cc1cccc(NC(=O)CC(C)(C)C)n1", "inhibition": "-13.5%"}
{"smiles": "Cc1csc(=Nc2ccccc2)n1C1CCCC1", "inhibition": "-5.23%"}
{"smiles": "COc1ccc(-n2nnnc2SCc2nc(N)nc(N3CCOCC3)n2)cc1", "inhibition": "-11.4%"}
{"smiles": "COC(=O)c1cc(OC)c(OC)cc1NC(=O)c1cc2ccccc2oc1=O", "inhibition": "-9.56%"}
{"smiles": "O=C(Nc1ccc(S(=O)(=O)Nc2nccs2)cc1)c1cc(Cl)cc(Cl)c1", "inhibition": "1.26%"}
{"smiles": "Cc1nn(C(=O)N(C)c2ccccc2)c(C)c1Br", "inhibition": "5%"}
{"smiles": "CC1CCc2sc(NC(=O)Cc3cccc4ccccc34)c(C#N)c2C1", "note": "(centres undefined)", "inhibition": "2.89%"}
{"smiles": "O=C(COC(=O)c1cc2ccccc2oc1=O)c1ccc(I)cc1", "inhibition": "3.37%"}
{"smiles": "Cc1ccc2cccc(SCC(=O)Nc3ccc(Br)cc3)c2n1", "inhibition": "17.4%"}
{"smiles": "CCOc1ccc(-c2n[nH]c3c2C(c2ccccc2OC)NC3=O)cc1", "note": "(centres undefined)", "inhibition": "18.1%"}
{"smiles": "Cc1ncsc1C(=O)N1CCC(c2c(S(C)(=O)=O)cnc3ncnn23)CC1", "inhibition": "11.5%"}
{"smiles": "COc1cccc(CC2=NOC(C(=O)NC(C)Cc3ccsc3)C2)c1", "note": "(centres undefined)", "inhibition": "-35%"}
{"smiles": "Cc1cc(C)c(/C=C/c2cc(C(F)(F)F)[nH]c(=O)n2)cc1C", "inhibition": "-9.26%"}
{"smiles": "CCn1c(N=Nc2c(O)[nH]c3ccccc23)nc2c1c(=O)n(C)c(=O)n2C", "inhibition": "6.12%"}
{"smiles": "O=C(NCCO)c1cccc(-c2cnn3c(N4CCCCC4CCO)ccnc23)c1", "note": "(centres undefined)", "inhibition": "-6.65%"}
{"smiles": "CCN1/C(=C/c2ccc3cc(OC)ccc3[n+]2CC)Sc2c1ccc1c2CCCC1", "inhibition": "87.9% (active)"}
{"smiles": "Cc1ccc(CN(C)Cc2c(C(=O)N3CCN(C4CCCCC4)CC3)nc3ccccn23)o1", "inhibition": "-4.7%"}
{"smiles": "CCOC(=O)c1ccccc1NC(=O)/C=C/c1ccc(OC)cc1", "inhibition": "4.72%"}
{"smiles": "c1ccc(Cc2nn3c(Cn4cnc5ccccc54)nnc3s2)cc1", "inhibition": "6.31%"}
{"smiles": "CCOC(=O)CSC1=C(C#N)C(c2sccc2C)CC(=O)N1", "note": "(centres undefined)", "inhibition": "56.8% (active)"}
{"smiles": "CCOC(=O)CC(=O)CSc1nc2c(sc(=S)n2-c2ccc(Cl)c(C)c2)c(=O)n1-c1ccccc1OC", "inhibition": "0.42%"}
{"smiles": "COc1ccc(-c2coc3cc(OCCN4CCOCC4)ccc3c2=O)cc1OC", "inhibition": "33% (active)"}
{"smiles": "Cc1cc(C)n(CCc2nc3c4ccccc4n(CC(N)=O)c(=O)n3n2)n1", "inhibition": "4.04%"}
{"smiles": "O=C(Cc1c(F)cccc1Cl)Nc1cc(C(=O)Nc2cccc(C(F)(F)F)c2)ccc1N1CC2CC(C1)c1cccc(=O)n1C2", "note": "(centres undefined)", "inhibition": "2.29%"}
{"smiles": "COc1ccccc1NC(=O)NC(CC(=O)O)c1ccc(C)cc1", "note": "(centres undefined)", "inhibition": "3.42%"}
{"smiles": "O=C1Nc2cc(C(=O)N3CCN(c4ccccn4)CC3)ccc2Nc2ccccc21", "inhibition": "11.1%"}
{"smiles": "COc1cccc(C=Nc2ccc(N)c(Cl)c2)c1O", "inhibition": "6.6%"}
{"smiles": "O=C(Nc1ccc(Oc2ccc3ccccc3c2Cl)c(Cl)c1)c1cc2cc(Cl)ccc2oc1=O", "inhibition": "5.28%"}
{"smiles": "O=C(N/N=C/c1ccc(O)c([N+](=O)[O-])c1)c1ccc2c(c1)OCO2", "inhibition": "-20.5%"}
{"smiles": "O=C1C2CC=CCC2C(=O)N1c1ccc(N2C(=O)C3CC=CCC3C2=O)c(Cl)c1", "note": "(centres undefined)", "inhibition": "9.86%"}
{"smiles": "O=C1C(Nc2ccc(O)cc2)=C(n2nnc3ccccc32)C(=O)c2ccccc21", "inhibition": "27.1%"}
{"smiles": "COc1ccc(-c2noc(CNC(=O)c3ccc(Br)cc3)n2)cc1", "inhibition": "-8.01%"}
{"smiles": "Cc1ccc2oc(-c3ccc(C)c(N)c3)nc2c1", "inhibition": "53.6% (active)"}
{"smiles": "COc1ccc(C2CC(C(F)(F)F)n3ncc(C(=O)N4CCN(c5cccc(Cl)c5)CC4)c3N2)cc1OC", "note": "(centres undefined)", "inhibition": "-6.74%"}
{"smiles": "O=C(CCCn1nnc(-c2ccccc2F)n1)c1ccc(O)cc1", "inhibition": "-5.05%"}
{"smiles": "Nc1nc(SC(c2ccccc2)c2ccccc2)nc2sc3c(c12)CCCC3", "inhibition": "5.46%"}
{"smiles": "CC[C@H]1CN2CCc3cc(OC)c(OC)cc3[C@@H]2C[C@@H]1C[C@H]1NCCc2cc(OC)c(OC)cc21", "inhibition": "99.4% (active) and 101% (active)"}
{"smiles": "Cc1ccc(-c2cc(C(=O)OCC(C)C)c3cccc(C)c3n2)cc1", "inhibition": "3.59%"}
{"smiles": "COc1cc(N2CCOCC2)ccc1Nc1cc(Nc2ccccc2-n2cccn2)c(C(F)(F)F)cn1", "inhibition": "-8.57%"}
{"smiles": "CN(C)c1cccc(C(=O)N2CCN(c3cccc(Cl)c3)CC2)c1", "inhibition": "32.4% (active)"}
{"smiles": "CN1CCN(S(=O)(=O)c2ccc(Sc3ccc(Br)cc3)c(C(=O)O)c2)CC1", "inhibition": "-2.07%"}
{"smiles": "Cc1nc2c3ccccc3n3c(CCCC(=O)NCc4cccnc4)nnc3n2n1", "inhibition": "-0.28%"}
{"smiles": "CCOc1ccc(C2Oc3c(Br)cc(Br)cc3C=C2[N+](=O)[O-])cc1OC", "note": "(centres undefined)", "inhibition": "86% (active)"}
{"smiles": "CC(C)N1CCC(N2CCN(Cc3nc(-c4ccccc4)cs3)CC2CCO)CC1", "note": "(centres undefined)", "inhibition": "-5.11%"}
{"smiles": "c1ccc(OCCn2ncc3c(N4CCCC4)ncnc32)cc1", "inhibition": "81% (active)"}
{"smiles": "CCS(=O)(=O)c1ncc(Cl)c(C(=O)Nc2ccc(OC(F)F)cc2)n1", "inhibition": "-5.89%"}
{"smiles": "CCOC(=O)N1CCC(N2C(=O)c3ccc(C(=O)NCC(OC)OC)cc3C2=O)CC1", "inhibition": "10.6%"}
{"smiles": "CCc1nc2sc3c(N4CCCC4)ncnc3c2c2c1COC(C)(C)C2", "inhibition": "-9.9%"}
{"smiles": "FC(F)(F)c1cccc(N2N=C(/C=C/c3ccccc3)CC2c2ccccc2)c1", "note": "(centres undefined)", "inhibition": "-3.08%"}
{"smiles": "Cc1ccsc1/C=N/NS(=O)(=O)c1ccc(Br)cc1", "inhibition": "-2.4%"}
{"smiles": "COc1ccc(Nc2c(C#N)cnc3ccccc23)cc1Cl", "inhibition": "49.7% (active)"}
{"smiles": "Cc1ccc(C(=O)N/N=C\\c2ccc(-c3cccc(C(=O)O)c3)o2)cn1", "inhibition": "-9%"}
{"smiles": "COc1ccccc1Nc1cc(C)nc2ccc(Cl)cc12", "inhibition": "4.34%"}
{"smiles": "Cc1nc2scc(-c3cccs3)c2c(=O)n1N", "inhibition": "4.54%"}
{"smiles": "Cc1cc2nc3[nH]c4ccccc4c3nc2cc1C", "inhibition": "-33%"}
{"smiles": "Cc1ccc2nc(-c3cccc(NC(=O)c4cc([N+](=O)[O-])ccc4Br)c3)oc2c1", "inhibition": "6.62%"}
